Screening data: PubChem BioAssay, National Center for Advancing Translational Sciences (NCATS)
Only some compounds are listed: those with a hit (about 1.7% of all), similar ones and a draw of the others.
RXFP1 agonist = activates the human relaxin receptor RXFP1. Q9HBX9. Potency, µM (titrated, usually from 57.5 µM), for inactives: at the highest dose activation, hits mostly activators. HEK293T-RXFP1 cAMP TR-FRET, 30 min; response scale: percent of porcine relaxin response, buffer zero. AID 2676. 0.3% of 370,000 active; active means well fitted activation curve with a large enough effect; inconclusive means small, poorly fitted or top-dose-only effect; further: potency means the concentration at half of the fitted maximal effect; nearly all actives have a fitted effect of over 60% in size
Target sequence (Q9HBX9 whole entry, looked up): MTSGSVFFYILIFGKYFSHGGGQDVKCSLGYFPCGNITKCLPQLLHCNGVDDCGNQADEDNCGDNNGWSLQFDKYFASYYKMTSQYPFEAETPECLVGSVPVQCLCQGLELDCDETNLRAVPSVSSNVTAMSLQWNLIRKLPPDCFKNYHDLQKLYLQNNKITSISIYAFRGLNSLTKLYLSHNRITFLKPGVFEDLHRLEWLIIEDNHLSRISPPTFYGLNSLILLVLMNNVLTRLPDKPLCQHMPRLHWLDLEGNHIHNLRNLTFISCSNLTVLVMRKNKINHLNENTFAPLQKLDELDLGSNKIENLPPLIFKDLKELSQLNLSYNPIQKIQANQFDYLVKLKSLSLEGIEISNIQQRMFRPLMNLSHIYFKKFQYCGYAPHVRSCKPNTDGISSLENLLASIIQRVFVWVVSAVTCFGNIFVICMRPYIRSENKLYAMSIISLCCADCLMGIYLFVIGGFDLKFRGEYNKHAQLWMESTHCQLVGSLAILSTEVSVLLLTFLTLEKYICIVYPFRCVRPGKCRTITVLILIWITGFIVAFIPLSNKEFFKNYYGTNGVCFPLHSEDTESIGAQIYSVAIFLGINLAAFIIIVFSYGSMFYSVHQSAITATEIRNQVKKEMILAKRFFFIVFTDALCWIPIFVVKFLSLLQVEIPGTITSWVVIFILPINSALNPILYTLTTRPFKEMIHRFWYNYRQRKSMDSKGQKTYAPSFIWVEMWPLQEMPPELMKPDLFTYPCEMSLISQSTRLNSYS
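Agonist response is measured as cAMP accumulation in an RXFP1-transfected HEK293T line under PDE4 inhibition. Values are scaled between buffer-only and 29 nM porcine relaxin, and EC50s come from standard Hill equation fits.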
pAkt inh = Akt phosphorylation inhibition; AID 651550; activity change, % for hits at 50 µM; Neuro2A IGF-stimulated pAkt S473 HTRF, 20 min; hits give low values; 0.32% of 360,000 active; in the data active means activity change below about -80%; inconclusive means mostly about -51% to -80%
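Neuro2A cells (4,500/well, DMEM with 0.5% FBS) were treated with compound at a single 50 µM final concentration, stimulated with 6 nM IGF for 20 min at 37 °C, and lysed. Phospho-Akt Ser473 was read by HTRF as 665/615 ratio ×10^4.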
KCNH2 3.1 inh = blocks the human KCNH2 3.1 channel isoform | AID 720553 | 0.95% of 340,000 active | activity change, % (tested at about 1.8 µM) | U2OS KCNH2 3.1, thallium flux FluxOr; hits give low values;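 active means maximum activity change below -70%; inconclusive means maximum activity change from -70% to -50%; inactive means maximum activity change above -50%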;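 further: thallium influx rate constant from kinetic fluorescence after stimulation buffer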
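We transduce U2OS cells with the mutant 3.1 virus, culture them overnight, load FluxOr with Red40 quencher for 45 min, then add stimulation buffer and read kinetically for 2 min to derive a normalized rate constant.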
RXFP1 antag = blocks the human relaxin receptor RXFP1. 0.59% of 350,000 active. AID 1259400. HEK293-RXFP1, relaxin-stimulated cAMP HTRF, 30 min; hits give low values. activity change, negative = inhibition, % at 57.5 µM;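 active means activity change of -60% or lower, but not beyond a set lower limit; inconclusive means change between -60% and -40%, or beyond the set limit; inactive means change above -40%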
KCNH2 WT inh = blocks the wildtype human KCNH2 potassium channel. 0.37% of 340,000 active. activity change, % at 1.84 µM. AID 720551. Q12809. U2OS, BacMam KCNH2, thallium flux FluxOr; hits give low values;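 active means maximum activity change below -70%; inconclusive means maximum activity change between -70% and -50%; inactive means maximum activity change above -50%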
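U2OS cells transduced with wild-type KCNH2 virus are loaded with FluxOr dye for 45 min, and thallium flux is measured in kinetic reads before and after stimulation buffer. Rate constants are normalized to DMSO controls.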
Starred values were filed as active, the others as inactive; i = inactive; ? = inconclusive; · = no result given. On the % scale 0 is the no-effect control and ±100 the full control effect.

SMILES | RXFP1 agonist | pAkt inh | KCNH2 3.1 inh | RXFP1 antag | KCNH2 WT inh
CCCOC(=O)NC(CC)COC(=O)Nc1cccc(C)c1C (stereo not drawn) | 0.5% | -115.9%* | -1.5 | -13.8 | -7.5
O=C(CCCCCBr)N1CCC(CC2CC(c3ccc(Cl)cc3)=NO2)(C(=O)NCC2CCCCC2)CC1 (stereo not drawn) | 3.5% | i | ? | · | -95.4*
CCC1S/C(=C(\C#N)C(=O)NCc2ccco2)N(c2ccc(F)cc2)C1=O (stereo not drawn) | 0.2% | i | -13.8 | -11.9 | 6.9
COc1cc(OC)c(CN2CCC(CO)(CCOc3ccccc3)CC2)c(OC)c1 | 1.8% | i | · | -6.8 | -104.8*
CCCSc1cc(N2CCCC2)nc(-c2ccccc2)n1 | 0.6% | i | 6.2 | -4.5 | 2.9
O=C(NC(Cc1cn(Cc2ccccc2)cn1)C(=O)O)OCC1c2ccccc2-c2ccccc21 (stereo not drawn) | · | i | · | · | ·
C=CCNc1nc2c(c(=O)[nH]c(=O)n2C)n1CCCCC | 3.9% | -114.4%* | 3.1 | 2.1 | -1.2
CN(CC(=O)Nc1ccc(N2CCOCC2)cc1)Cc1c(O)ccc2ccccc12 | 0.5% | i | -3.9 | -5.3 | -5.6
CCOC(=O)C(C)(C)n1nnc(-c2ccc([N+](=O)[O-])cc2)n1 | -1.3% | i | -82.8* | 23.3 | -4.1
CCN(CC)c1ccc(/C=C/C(=O)C2C(=O)C=C(C)OC2=O)cc1 (stereo not drawn) | 24.8% | i | -78.2* | -5.0 | ?
Cc1nc2ccc(F)cc2cc1C(=O)NCc1ccco1 | 0.5% | i | 4.7 | 3.3 | -1.1
CCCN1C2CCCC1CC(NC(=O)Nc1cccc(C(C)=O)c1)C2 (stereo not drawn) | 0.6% | i | 4.9 | 0.7 | 4.4
Cc1cc(OCC(=O)NCC(O)c2ccccc2)c2c(C)cc(=O)oc2c1 (stereo not drawn) | 0.4% | i | -0.8 | 14.6 | -3.9
CCOC(=O)c1sc2nc(CSc3ccccc3)nc(N3CCC(C(N)=O)CC3)c2c1C | -0.6% | i | -190.5* | -8.4 | -225.5*
COc1cc(OC)cc(-c2nnc(NC(=O)CCS(=O)(=O)c3ccc(F)cc3)o2)c1 | 0.3% | i | -74.7* | -7.7 | 0.5
Cc1c(O)ccc(C(=O)COc2ccc(F)cc2)c1O | 0.2% | -89.4%* | -8.1 | 3.7 | -3.1
CC1CC(C)CN(Cc2nc(N)nc(Nc3ccc4ccccc4c3)n2)C1 (stereo not drawn) | -0.7% | i | -112.6* | 1.3 | -5.5
Cc1ccc(-c2cc(-c3nnc(SCC(=O)N(C)CCC#N)n3N)c3ccccc3n2)cc1 | 2.6% | -114.9%* | 4.4 | -10.7 | 6.6
CN1CCN(NC(=O)Nc2ccc(Br)cc2Cl)CC1 | 4.7% | i | -9.1 | -1.4 | -2.2
O=C(C[n+]1cc(Br)cc(Br)c1)c1cccc([N+](=O)[O-])c1 | -0.4% | i | -79.9* | ? | -9.5
COc1ccc(NS(=O)(=O)c2cccc(C(=O)NCC(c3ccco3)N3CCCCC3)c2)cc1 (stereo not drawn) | 0.9% | i | 11.6 | -73.4* | 7.7
Cc1ccc(CN2C3CCCC2CC(NC(=O)c2ccc(F)cc2)C3)cc1 (stereo not drawn) | 3.7% | i | -80.2* | -18.5 | ?
Cc1ccc(CSc2nc3ccsc3c(=O)n2Cc2ccccn2)cc1 | -0.1% | i | -29.8 | 3.4 | -12.1
CCN(CC)c1ccc(C=C2C(=O)OC(c3ccccc3)OC2=O)cc1 (stereo not drawn) | 0.1% | i | 10.3 | 3.2 | -6.3
COCCN=c1scc(-c2ccco2)n1/N=C/c1ccc(O)c(O)c1O | -1.6% | i | 12.8 | -103.8* | 1.4
SMILES | RXFP1 agonist | pAkt inh | KCNH2 3.1 inh | RXFP1 antag | KCNH2 WT inh
CCc1ccc(-c2cc(-c3n[nH]c(=S)n3CC)c3ccccc3n2)cc1 | 2.0% | · | · | · | ·
NC(=O)SCC(=O)Nc1ccc(Cl)c(Cl)c1 | 2.3% | i | -9.2 | -71.4* | -16.2
O=C(NC1CCCc2ccccc21)c1cccnc1 (stereo not drawn) | 1.5% | i | -4.6 | 2.0 | -5.6
CCN1CCN(CCC(=O)Nc2cccc(C)c2)CC1 | 0.2% | i | -19.9 | 13.0 | 5.1
CCOc1ccc(NC(=O)Nc2ccc(Cc3ccncc3)cc2)cc1 | -0.7% | i | -0.2 | -32.0 | 1.0
COc1cc(N)ccc1NC(=O)c1cccs1 | -1.9% | i | -2.5 | -0.8 | -2.6
C=CCN=c1scc(-c2ccco2)n1/N=C/c1ccc(O)c(O)c1O | 3.7% | i | 2.4 | ? | -2.5
O=C(c1cnn2c(C(F)F)cc(-c3ccccc3)nc12)N1CCN2CCCC2C1 (stereo not drawn) | 4.1% | i | 3.0 | 6.5 | 24.7
C=CCNC(=O)NC(=O)COC(=O)c1nc2nccc(C)n2n1 | 15.8µM* | i | 4.6 | 4.0 | 10.8
CN1CCN(Cc2c(O)ccc3c(=O)c(Oc4ccccc4Cl)c(C(F)(F)F)oc23)CC1 | 1.7% | i | 1.7 | -30.7 | -8.0
CC(C)N=c1scc(-c2ccco2)n1/N=C/c1ccc(O)c(O)c1 | 1.7% | i | 0.2 | · | 2.9
COc1cc2c(cc1OC)C(COc1ccc3c(C)cc(=O)oc3c1)N(C(=O)Cc1ccc(F)cc1)CC2 (stereo not drawn) | -0.2% | · | · | -8.8 | ·
COc1cc2c(cc1OC)C(C)N(CCc1ccc(Cl)cc1)CC2 (stereo not drawn) | · | i | -84.4* | -6.7 | -12.0
Cc1ccc(-c2nn(-c3ccccc3)cc2/C=N/n2c(-c3cccs3)n[nH]c2=S)cc1 | 1.5% | i | -7.9 | -95.7* | 9.0
O=C(CCCn1c(=S)[nH]c2ccccc2c1=O)N1CCN(c2cccc(Cl)c2)CC1 | 1.5% | · | · | -89.0* | -12.7
CCC(COC(=O)Nc1cccc(C)c1C)NC(=O)OCC(C)C (stereo not drawn) | -0.2% | i | 15.2 | -5.5 | -23.7
S=C(NCCCN1CCOCC1)N1CCN(c2nc(-c3ccc(Cl)cc3)cs2)CC1 | 2.4% | i | -71.1* | ? | -13.2
COc1ccc(NC(=O)COC(=O)CCCC2=NS(=O)(=O)c3ccccc3N2)cc1 | -0.5% | i | 1.3 | -0.6 | -42.7
Cc1cc2c(cc3c(SCc4ccc(Cl)cc4)nnc(C)n32)o1 | 14.1µM* | · | · | -0.7 | ·
CCC1NC(=S)NC(C)=C1C(=O)c1ccccc1 (stereo not drawn) | 2.8% | i | -115.5* | 0.2 | 2.5
O=C(NCCCc1ccccc1)c1ccccc1O | -0.3% | i | -9.9 | -17.8 | -5.0
COc1ccc(Nc2cc(C)c3cc([N+](=O)[O-])ccc3n2)cc1 | -1.7% | i | -98.7* | -0.8 | -7.4
CC(=O)Nc1ccc(N/C(N)=N/c2nc(C)cc(C)n2)cc1 | 0.4% | i | 0.9 | 3.5 | -1.9
